This passage reports activity (normalised, proliferation) results from PubChem BioAssay AID743366 (National Center for Advancing Translational Sciences (NCATS), 2014).

The nature of the assay: qHTS profiling of inhibitors of Plasmodium falciparum (HB3) proliferation (acoustic dispense). Conditions: P. falciparum HB3 in erythrocytes, SYBR Green, 72 h; at 49.8 µM (top of the series) unless noted. From the text: Plasmodium falciparum is a virulent malarial parasite that kills 1-2 million people worldwide each year. Transmitted by mosquitoes, the sporozoite form of the parasite enters the blood stream to infect hepatocytes, where they become merozoites that infect red blood cells (erythrocytes). Within erythrocytes, merozoites begin a […] cycle of growth and division, after which the parasite is released to infect new red blood cells. Gametocytes, which form within erythrocytes as well, circulate in the bloodstream and are ingested by the mosquito, thereby completing the life cycle. To profile malarial isolates for differential chemical responses and to identify inhibitors of malarial growth, an assay that measures P. falciparum growth and replication within erythrocytes was employed. This assay uses a DNA binding fluorescent dye (SYBR Green) to detect parasite DNA following cell lysis. Because mature erythrocytes lack DNA, only Plasmodium-derived DNA is detected.
The SYBR Green viability assay was adapted from a method described previously (Plouffe et al., 2008). For screening 3 ul culture medium was dispensed into 1536 well black clear bottom plates (Aurora Biotechnologies) using a Multidrop Combi (Thermo Fisher Scientific Inc.), 23 nL of compounds in DMSO were added by an acoustic dispenser (EDC Biosystems), and 5 ul of erythrocytes infected with P. falciparum (0.3% parasitemia, 2.5% hematocrit final concentration) were added. The plates were incubated at 37 C in a humidified incubator in 5% CO2 for 72 h, and 2 ul lysis buffer (20 mM Tris HCl, 10 mM EDTA, 0.16% saponin, 1.6% triton X, 10X SYBR Green I supplied as 10,000X […] by Invitrogen) was added to each well. The plates were mixed for 25 sec with gentle shaking and incubated overnight at room temperature in the dark. The following morning, fluorescence intensity at 485(14) nm excitation and 535(25) nm emission wavelengths was measured on an EnVision (Perkin Elmer) plate reader. Plate reads were normalized relative to the control inhibitor (0.29 uM artemisinin) and vehicle (DMSO) wells present on each plate and then corrected by an algorithm using vehicle-only control plates at the beginning and end of the compound plate stack.
A general note: Quantitative high-throughput screening tests each substance at several concentrations.
Consider `CC(=O)N(O)CCCP(=O)(O)O`, for which the activity (normalised, proliferation) turned out to be 2.97%.

`C[C@@H]1C[C@@H]([C@H](O)CC2CC(=O)NC(=O)C2)C(=O)[C@@H](C)C1`: the activity (normalised, proliferation) is 0.071%.

For the compound `CC(=Cc1csc(C)n1)[C@@H]1C[C@H]2O[C@@H]2CCC[C@H](C)[C@@H](O)[C@@H](C)C(=O)C(C)(C)[C@@H](O)CC(=O)O1`, the activity (normalised, proliferation) is 10.3%.

In the case of `COC1=CC(C)=C[C@@H](C)[C@@H](O)[C@@H](C)CC(C)=CC=C[C@H](OC)[C@H]([C@@H](C)[C@@H](O)[C@H](C)[C@@]2(O)C[C@@H](O)[C@H](C)[C@@H](C(C)C)O2)OC1=O`, the activity (normalised, proliferation) is 0.863%.

For `CC1=C(O)C(=O)C=C2C1=CC=C1[C@@]2(C)CC[C@@]2(C)[C@@H]3C[C@](C)(C(=O)O)CC[C@]3(C)CC[C@]12C`, the activity (normalised, proliferation) was 7.07%.

Take `O=C(C[C@@H]1NCCC[C@@H]1O)Cn1cnc2ccccc2c1=O`: the activity (normalised, proliferation) is -0.592%.

`CC=C1C2C=C(C)CC1(N)c1ccc(=O)[nH]c1C2` (stereo unspecified): the activity (normalised, proliferation) amounted to 103%.

With `COC(=O)[C@@]1(OC)C[C@@H]2O[C@@]1(C)n1c3ccccc3c3c4c(c5c6ccccc6n2c5c31)C(=O)N(C)C4`, the activity (normalised, proliferation) is -0.375% [at 16.5 µM].

In the case of `CC(=O)Nc1nnc(S(N)(=O)=O)s1`, the activity (normalised, proliferation) was 89.5%.

As for `CC=C(C)C(=O)N[C@@H](c1ccccc1)[C@@H](O)C(=O)O[C@H]1C[C@@]2(O)[C@@H](OC(=O)c3ccccc3)[C@@H]3[C@]4(OC(C)=O)CO[C@@H]4C[C@H](O)[C@@]3(C)C(=O)[C@H](OC(C)=O)C(=C1C)C2(C)C`, the activity (normalised, proliferation) is 2.88%.

For the compound `C[C@]12O[C@H](C[C@@]1(O)C(=O)O)n1c3ccccc3c3c4c(c5c6ccccc6n2c5c31)CNC4=O`, the activity (normalised, proliferation) was found to be 8.93% [at 4.15 µM].

Regarding `C[C@H]1CCCC=CC2C[C@H](O)C[C@@H]2[C@H](O)C=CC(=O)O1` (stereo partly specified), the activity (normalised, proliferation) was -0.991%.

`O=c1[nH]c2ccc(Cl)cc2c(N[C@@H]2CN3CCC2CC3)c1-c1nc2ccccc2[nH]1`: the activity (normalised, proliferation) is -0.29%.

As for `CO[C@H]1CCC(O[C@H]2C[C@H]([C@]3(C)CC[C@]4(C[C@H](O)[C@@H](C)[C@@H]([C@@H](C)C=C(C)C(=O)[C@H](C)C[C@H](C)C(=O)O)O4)O3)O[C@]3(O[C@@H]([C@H]4O[C@@](O)(CO)[C@H](C)C[C@H]4C)C[C@H]3C)[C@H]2C)O[C@H]1C` (stereo partly specified), the activity (normalised, proliferation) turned out to be 120%.

For the compound `CC(C)(N)CNC(=O)CC1CCC2(CC1)OOC1(O2)C2CC3CC(C2)CC1C3` (stereo unspecified), the activity (normalised, proliferation) is -0.313%.

Consider `CN1C(=O)C[C@H](C(=O)N[C@@H](Cc2cnc[nH]2)C(=O)N2CCC[C@@H]2C(N)=O)NC1=O`, for which the activity (normalised, proliferation) amounted to 72.5%.
